Data published in PubChem BioAssay AID602449 (Sanford-Burnham Center for Chemical Genomics, 2012).
In all, about 360,000 compounds went through this assay and about 5,000 (1.4%) were called active.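 How the source made its calls: active means inhibition of 50% or more, scaled per plate between neutral and stimulator controls; inactive means the rest.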 What follows is part of a selection rich in actives, with near analogues and random picks from the rest.

Assay: blockers of Ca2+-induced mitochondrial swelling – biochemical, isolated mouse mitochondria, absorbance, primary screen (AID 602449);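 further: 0% = DMSO wells given calcium and 100% = 1 mM EGTA wells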
Conditions: 30 min, at 10 µM, stronger effect = higher value

| SMILES | inhibition |
| --- | --- |
| COc1cccc(C(O)c2nc3ccccc3n2C)c1 (stereo not drawn) | -0.2% (inactive) |
| Cc1nc2c(-c3ccccc3)c(C)[nH]n2c(=O)c1Cl | -1% (inactive) |
| COc1ccc(/C=C2\CCCC3C2=NN(C(=O)c2scnc2C)C3c2ccc(OC)cc2)cc1 (stereo not drawn) | -3.7% (inactive) |
| O=C(CCN1CCc2ccccc2C(O)(c2ccccc2)C1)c1ccc2c(c1)OCCO2 (stereo not drawn) | 2.6% (inactive) |
| COc1cccc(NC(=O)CN(C)C(=O)CSCc2nc3scc(-c4cccs4)c3c(=O)[nH]2)c1 | -0.9% (inactive) |
| Cc1ccccc1N1CC(C(=O)Nc2nnc(SCCC3OCCO3)s2)CC1=O (stereo not drawn) | -2.6% (inactive) |
| COc1ccc(Cn2c(=O)sc3ccccc32)cc1OC | 72.6% (active) |
| CCCNC(=O)NCc1ccc(N2CCCC2=O)cc1 | 2.2% (inactive) |
| O=S(=O)(N1CCCCC1)N1CCNCC1 | 1.7% (inactive) |
| O=[N+]([O-])c1cccc(S(=O)(=O)N2CCCCCC2)c1 | -1% (inactive) |
| COc1ncnc2c1N=C1CC(C)(C)CC(N)=C1S2 | 0.5% (inactive) |
| CC(=O)Nc1ccc(OCC(O)CN2CCN(c3ccccc3Cl)CC2)cc1 (stereo not drawn) | -1.1% (inactive) |
| COC(C[C@H](O)CC(=O)COCc1ccccc1)OC | -0.4% (inactive) |
| NS(=O)(=O)c1ccc(NC(=S)N2CCCC2)cc1 | -0.2% (inactive) |
| CC1CCCCC12NC(=O)N(CC(=O)OCC(=O)NCc1ccc(F)cc1)C2=O (stereo not drawn) | -0.2% (inactive) |
| CCOC(=O)C1CCN(C(=O)CSc2cc(=O)n(C)c3ccccc23)CC1 | 0.5% (inactive) |
| CN(c1ccccc1)S(=O)(=O)c1ccc(Cl)c(C(=O)OCC(N)=O)c1 | 1.9% (inactive) |
| Cc1cccc(NS(=O)(=O)c2ccc(C(=O)NCC(C)(C)N3CCOCC3)cc2)c1C | 1.5% (inactive) |
| CC(Nc1ccc([N+](=O)[O-])cc1[N+](=O)[O-])c1ccccc1 (stereo not drawn) | 1% (inactive) |
| NS(=O)(=O)c1ccc(NC(=S)Nc2ccc(Br)c(Cl)c2)cc1 | 102% (active) |
| CC(C)(C)n1c(=O)[nH]c2c(c1=O)CCC2 | -1.7% (inactive) |

| SMILES | inhibition |
| --- | --- |
| COC(=O)Cc1ccc(OCC(=O)Nc2ccc(OC(F)(F)F)cc2)cc1 | 0.1% (inactive) |
| Cc1ccc(S(=O)(=O)NC2CCCCCC2)cc1C(N)=O | 1% (inactive) |
| O=S(=O)(Cc1cc(Cl)nc(-c2cccnc2)n1)c1ccccc1 | 0.8% (inactive) |
| Cc1cc(C)c2c(=O)[nH]c(SCC(=O)Nc3ccc(Br)cc3)nc2n1 | 4.4% (inactive) |
| Cc1cc(F)ccc1N1CCC(N2CCN(C)C(CCO)C2)CC1 (stereo not drawn) | 0% (inactive) |
| CCCCOC(=O)CCCc1ccc([N+](=O)[O-])cc1[N+](=O)[O-] | 1.5% (inactive) |
| O=C(CSc1nc2[nH]c(=O)[nH]c(=O)c2s1)Nc1cccc(F)c1 | -0.6% (inactive) |
| O=C(Nc1ccccc1)c1ccc2nsnc2c1 | -1.8% (inactive) |
| CCCCC(=O)N(C)c1c(CC)nc2c(OCc3ccc(Cl)cc3Cl)cccn12 | -1.5% (inactive) |
| CN(Cc1ccc(F)cc1Cl)S(=O)(=O)c1cccs1 | -2.3% (inactive) |
| O=C(NCCc1ccc2c(c1)OCCO2)c1cc2ccccc2o1 | 74.2% (active) |
| CC(=O)C1C(c2ccc(Cl)cc2)c2c(n[nH]c2C)CC1(C)O (stereo not drawn) | 1.5% (inactive) |
| O=[N+]([O-])c1ccc(N=NNc2ccc([N+](=O)[O-])cc2)cc1 | 21.4% (inactive) |
| CC(=O)Nc1cc(-c2ccccc2N(C)C)cn2c(-c3ccc(F)c(Cl)c3)cnc12 | 0.4% (inactive) |
| CCN1/C(=C\c2ccc3ccccc3[n+]2CC)Sc2cc(C)ccc21 | 101% (active) |
| CCCOC(=O)CC1C(=O)NCCN1Cc1ccc(F)cc1 (stereo not drawn) | 0.6% (inactive) |
| Cc1cccc(C(=O)OC(C)CN2CCN(C)CC2)c1 (stereo not drawn) | -1.6% (inactive) |
| COc1ccc(-n2c(C)cc(C(=O)CSc3nnc(-c4cccs4)o3)c2C)cc1 | 91% (active) |
| O=C(Nc1cccc(-c2cccc(Cl)c2)c1)C1CCN(C2CCC2)CC1 | 65.4% (active) |
| O=C(c1cccc(F)c1)N1CCN(c2ccc([N+](=O)[O-])c3cccnc23)CC1 | 0.3% (inactive) |
| O=C(c1ccccn1)c1ncc(C(F)(F)F)cc1Cl | -0.8% (inactive) |

| SMILES | inhibition |
| --- | --- |
| O=C(COc1ccccc1F)NNC(=O)c1cc(Br)ccc1Cl | -1.8% (inactive) |
| COc1ccc(NC(=S)Nc2ccc(S(N)(=O)=O)cc2)c(C)c1 | -2.1% (inactive) |
| O=C1c2ccccc2C2=Nc3ccccc3SC(c3ccccc3F)C12 (stereo not drawn) | 93.3% (active) |
| COc1cc(NC(=S)NCc2ccco2)c(OC)cc1Cl | 1.7% (inactive) |
| CSCCC(NC(=O)c1ccc(=O)n(C)n1)c1nc2ccccc2[nH]1 (stereo not drawn) | -0.7% (inactive) |
| NC(=O)Cn1c(=O)oc2ccccc21 | -0.1% (inactive) |
| Cc1cc(C)cc(NC(=S)NCc2ccc(F)cc2)c1 | 50.1% (active) |
| COc1ccc(CN2CCOC2=O)cc1OC | 0.9% (inactive) |
| COc1ccc(NS(=O)(=O)c2cc(NC(=O)C3CCCCC3)ccc2N2CCOCC2)cc1 | -0.4% (inactive) |
| COc1cc(C(=O)NCc2ccc3c(c2)cc(C)n3C)cc(OC)c1OC | 1.2% (inactive) |
| COc1ccccc1N1CC(C(=O)Nc2nnc(SCC(=O)NC(C)C)s2)CC1=O (stereo not drawn) | 0.4% (inactive) |
| O=C1[C@@H]2C(c3cccnc3)=NO[C@@H]2C(=O)N1c1ccc(Cl)cc1Cl | 2.7% (inactive) |
| COc1ccc(S(=O)(=O)NCCCCOc2ccc(Cl)cc2)cc1 | 98.5% (active) |
| CN(Cc1c(F)cccc1Cl)S(=O)(=O)c1cccs1 | -1.8% (inactive) |
| N#C/C(=C(/O)Cc1cccc2ccccc12)c1nc2ccccc2s1 | 95.9% (active) |
| CC1=C(C(=O)N2CCOCC2)CC(CC(=O)NCc2cccc3ccccc23)C(=O)N1CCC1=CCCCC1 (stereo not drawn) | -2.5% (inactive) |
| CC(=O)Nc1ccc(NC(=O)COc2ccccc2C(=O)Nc2cccc(Cl)c2Cl)cc1 | 6.8% (inactive) |
| CCOC(=O)c1sc(NC(=O)CSc2nc(C)cc(C(F)(F)F)n2)c(C#N)c1C | 13.1% (inactive) |
| S=C(Nc1cccc(Br)c1)N1CCn2cccc2C1c1cccnc1 (stereo not drawn) | 63.5% (active) |
| S=C(NCc1ccc(Cl)cc1)NC12CC3CC(CC(C3)C1)C2 | 96.8% (active) |
| CCCCOC(=O)CNc1nnc(SCC(=O)OCC)[nH]c1=O | 77.3% (active) |
